Inconclusive results are not listed. A call without a number means that no potency is given here. Values without a mark were called inactive. The source made the active and inactive calls. The call rests on the fitted dose curve; in most records, active means well fitted cell-killing curve with a large enough effect in the repeat runs; inconclusive means weak or mixed curves, or effect the other way; inactive means flat fitted curve, though single readings scatter.
Assay: qHTS assay to identify small molecule antagonists of the constitutive androstane receptor (CAR) signaling pathway - cell viability counter screen (AID 1224837); further: nearly all actives have a fitted effect of over 45% in size
Conditions: HepG2-CYP2B6-hCAR viability, CellTiter-Fluor, 23 h, co-treated with 50 nM CITCO; series mostly up to 92.4 µM
Source text: National Center for Advancing Translational Sciences [NCATS]
NIH Chemical Genomics Center [NCGC]
U.S. Environmental Protection Agency [EPA]
National Institutes of Environmental Health Sciences [NIEHS]
National Toxicology Program [NTP]
U.S. Food and Drug Administration [FDA]
The constitutive androstane receptor (CAR) is a nuclear receptor which regulates multiple drug metabolizing enzymes (DMEs) and transporters. Activating CAR will generally increase the transcription and subsequent translation of CYP2B6 and CYP3A4. These two DMEs represent about 50% of the drug metabolizing potential in the body. When CAR is deactivated, the metabolizing potential in the body will decrease, subsequently increasing the toxicity in the body or lowering the therapeutic potential of a pro-drug. Recently, there have also been studies performed indicating CARs role in energy metabolism and cancer therapy. Therefore, inhibiting CARs activity could have a potential effect on diabetes and cancer. Identifying environmental toxins and compounds which modulate CAR, through the use of the Tox21 10K compound collection, will be an important step in determining the toxicity and potential therapeutic effects these factors will have on the human body. To differentiate true CAR antagonists from cytotoxic substances, the assay is multiplexed with a cell viability assay.
Tox21 Assay Protocol Summary:
A double-stable (hCAR and CYP2B6-2.2kb) transfected cell line, derived from human hepatoma (HepG2) cells, was utilized for the duration of the quantitative high-throughput screens. The HepG2-CYP2B6-hCAR cells were dispensed at 2500 cells/4 uL/well in 1536-well white solid bottom plates using a Multidrop Combi. After the assay plates were incubated at 37 C/5% CO2 for 4 hrs, 23 nL of compounds at 15 concentrations (from 5-48 columns) or positive control (from 1 to 4 columns) were transferred to the assay plates using a Pintool station. One uL of CITCO (final concentration = 50 nM) was added, using a Flying Reagent Dispenser, inside each well. After a 23 hr incubation period at 37 C/5% CO2, 1 uL of CellTiter-Fluor reagent was added into each well of the assay plates using a Flying Reagent Dispenser. The fluorescence intensity in the plates was then measured using a ViewLux plate reader.
With `NCCC(O)(P(=O)(O)O)P(=O)(O)O` the Potency was “inactive”.
In the case of `CC(C)(C)c1ccc(OC(=O)c2ccccc2O)cc1`, the Potency is reported as “inactive”.
In the case of `CC(C)C(=O)OCC(C)(C)C(O)C(C)C` (stereo not given), the Potency is reported as “inactive”.
For `NC1=NCC2c3ccccc3Cc3ccccc3N12` (stereo not given), the Potency was “inactive”.
With `Cc1ncc(CO)c(CN)c1O` the Potency was “inactive”.
For `CCCCCCCCc1ccc(S(=O)(=O)O)cc1`, the Potency was “inactive”.
In the case of `Nc1ccc2ccccc2c1S(=O)(=O)O`, the Potency is reported as “inactive”.
With `CCCC(CCC)(C(=O)OCC)C(=O)OCC` the Potency was “inactive”.
In the case of `CO[C@@]1(NC(=O)CSCC#N)C(=O)N2C(C(=O)O)=C(CSc3nnnn3C)CS[C@@H]21`, the Potency is reported as “inactive”.
In the case of `CC1=C2[C@H](/C=C(\C)C(=O)O)CC[C@@H](C)[C@H]2CC1`, the Potency is reported as “inactive”.
In the case of `CCCCCCCCCC/C=C/C#N`, the Potency is reported as “inactive”.
For `Cc1ccc(C(C)C)cc1O`, the Potency was “inactive”.
With `O=c1oc2c(O)c(O)cc3c(=O)oc4c(O)c(O)cc1c4c23` the activity change, negative = cytotoxicity was 9.67% [at 19 µM].
With `COc1nc(C)nc(NC(=O)NS(=O)(=O)c2ccccc2OCCCl)n1` the Potency was “inactive”.
For `CC(C)c1ccccc1`, the Potency was “inactive”.
With `Cc1cc(NS(=O)(=O)c2ccc(N)cc2)nc(C)n1` the Potency was “inactive”.
With `CCOc1ccc(NC(N)=O)cc1` the Potency was “inactive”.
With `NCCCN1CCN(CCCN)CC1` the Potency was “inactive”.
With `CC(=O)O[C@H]1CC[C@@]2(C)C(=CC[C@@H]3[C@@H]2CC[C@]2(C)C(C(C)=O)=CC[C@@H]32)C1` the Potency was “inactive”.
For `CCOC(=O)CS`, the Potency was “inactive”.
In the case of `OCc1c2ccccc2cc2ccccc12`, the Potency is reported as “inactive”.
In the case of `O=C(O)[C@@H](O)[C@H](O)[C@H](O)[C@@H](O)C(=O)O`, the Potency is reported as “inactive”.
In the case of `CCOc1ccc2nc(N)sc2c1`, the Potency is reported as “inactive”.
For `CCCCC(CC)COC(=O)COc1cc(Cl)c(Cl)cc1Cl` (stereo not given), the Potency was “inactive”.
In the case of `O=CCCc1ccccc1`, the Potency is reported as “inactive”.
In the case of `CN1CCN(N)CC1`, the Potency is reported as “inactive”.
In the case of `CCCCCCC`, the Potency is reported as “inactive”.
With `C=CC(C)(O)CC/C=C(\C)CCC=C(C)C` (stereo not given) the Potency was “inactive”.
For `COc1ccc(Nc2ccc(OC)cc2)cc1`, the Potency was “inactive”.
With `O=S(=O)(O)C(F)(F)F` the Potency was “inactive”.
With `Cc1ccc(C)c(N)c1` the Potency was “inactive”.
In the case of `CO[Si](C)(C)OC`, the Potency is reported as “inactive”.
In the case of `CCOc1ccc(OCC)c(Cl)c1`, the Potency is reported as “inactive”.
With `C=CCc1cc(OC)c(O)c(C(=O)NCCO)c1` the Potency was “inactive”.
In the case of `O=c1[nH]c(=O)n([C@H]2C[C@H](O)[C@@H](CO)O2)cc1C(F)(F)F`, the Potency is reported as “inactive”.
For `CC1(O)CSC(C)(O)CS1` (stereo not given), the Potency was “inactive”.
For `O=C1N(c2ccccc2)c2ccccc2C1(Cc1ccncc1)Cc1ccncc1`, the Potency was “inactive”.
For `Cc1ccc(C=O)s1`, the Potency was “inactive”.
With `CCNCCO` the Potency was “inactive”.
In the case of `O=C(O)[C@@H]1CSCN1`, the Potency is reported as “inactive”.

— PubChem BioAssay (Tox21)
